Data from PubChem BioAssay (Tox21).
Results filed as inconclusive are left out. Entries that show only a call come without a potency. Active and inactive are the calls of the source. The call rests on the fitted dose curve.

Assay: p53 small molecule agonists, cell-based qHTS assay with human liver microsomes (AID 1963577);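 further: p53 response element beta-lactamase reporter cells with liver microsomes plus NADPH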
Details: HCT-116 p53RE-bla with human liver microsomes, ratio, 16 h; series mostly up to 66 µM
Excerpt: National Center for Advancing Translational Sciences [NCATS]
Division of Preclinical Innovation [DPI]
U.S. Environmental Protection Agency [EPA]
National Institutes of Environmental Health Sciences [NIEHS]
National Toxicology Program [NTP]
U.S. Food and Drug Administration [FDA]
p53, a tumor suppressor protein, is activated following cellular insult, including DNA damage and other cellular stresses. The activation of p53 regulates cell fate by inducing DNA repair, cell cycle arrest, apoptosis, or cellular senescence. The activation of p53, therefore, is a good indicator of DNA damage and other cellular stresses. […] The activation of the reporter gene under culture conditions can be detected by fluorescence intensity.
Tox21 Assay Protocol Summary:
The p53RE-bla cells were dispensed at 4,000cells/3ul/well in 1536-well black-clear bottom plates. After the assay plates were incubated at 37 C, 5% CO2 incubator for 5 hours, 23 nL of compounds dissolved in DMSO, positive controls or DMSO only was transferred to the assay plate. Following compound addition, 3 uL of human liver microsomes (XenoTech, Kansas City, KS) at final concentration of 0.5 mg/mL and 1uL of Beta-Nicotinamide adenine dinucleotide 2-phosphate (NADPH) at final concentration of 0.5 mg/mL were transferred to the assay plate. The plates were incubated at 37 C for 16 hours. 1 uL of LiveBLAzer detection mixture was added to each well and the plates were incubated at room temperature in the dark for 2 h.

Question: Which Potency does the source give for `CCn1ccnc1CC1COc2ccccc2O1` (stereo not given) here?
Answer: The Potency was “inactive”.

Question: With `CCOC(=O)C(Br)c1ccccc1` (stereo not given) as the molecule, how does the Potency read?
Answer: The Potency was “inactive”.

Question: Which Potency does the source give for `COC(=O)C1=C(C)NC(C)=C(C(=O)OC(C)(C)CN(C)CCC(c2ccccc2)c2ccccc2)C1c1cccc([N+](=O)[O-])c1` (stereo not given) here?
Answer: Its Potency is “inactive”.

Question: With `FC(F)(F)c1ccc(Cl)cc1Cl` as the molecule, how does the Potency read?
Answer: The Potency was “inactive”.

Question: With `CC(=O)O[C@@H]1C(=O)O[C@@H]2[C@H]1OC(=O)[C@@H]2OC(C)=O` as the molecule, how does the Potency read?
Answer: Its Potency is “inactive”.

Question: With `Cc1nc(C2CCCCC2)c(-c2ccc(S(N)(=O)=O)c(F)c2)o1` as the molecule, how does the Potency read?
Answer: The Potency was “inactive”.

Question: With `CNS(=O)(=O)CCc1ccc2[nH]cc(C3CCN(C)CC3)c2c1` as the molecule, how does the Potency read?
Answer: The Potency was “inactive”.

Question: For `CCOc1ccc2ccccc2c1C(=O)N[C@@H]1C(=O)N2[C@@H]1SC(C)(C)[C@@H]2C(=O)O`, which Potency is on record?
Answer: Its Potency is “inactive”.

Question: With `O=C1C(=O)c2ccccc2C(O)=C1C1CCC(c2ccc(Cl)cc2)CC1` (stereo not given) as the molecule, how does the Potency read?
Answer: Its Potency is “inactive”.

Question: Which Potency does the source give for `On1nnc2ccccc21` here?
Answer: The Potency was “inactive”.

Question: For `O=C1CC2(CCCC2)CC(=O)N1`, which Potency is on record?
Answer: Its Potency is “inactive”.

Question: Which Potency does the source give for `CC(C)CCCC(=O)O` here?
Answer: The Potency was “inactive”.

Question: With `CCCC(=O)OCCC(C)C` as the molecule, how does the Potency read?
Answer: The Potency was “inactive”.

Question: Which Potency does the source give for `CC(O)c1ccccc1` (stereo not given) here?
Answer: Its Potency is “inactive”.

Question: For `CCC(C(=O)O)c1ccc(N2Cc3ccccc3C2=O)cc1` (stereo not given), which Potency is on record?
Answer: Its Potency is “inactive”.

Question: With `CN1CCCC(n2nc(Cc3ccc(Cl)cc3)c3ccccc3c2=O)CC1` (stereo not given) as the molecule, how does the Potency read?
Answer: The Potency was “inactive”.

Question: For `CCOC(=O)CC(=O)c1cc(F)c(Cl)nc1Cl`, which Potency is on record?
Answer: The Potency was “inactive”.

Question: Which Potency does the source give for `Cc1oc(=O)oc1COC(=O)[C@@H]1N2C(=O)[C@@H](NC(=O)[C@H](N)c3ccccc3)[C@H]2SC1(C)C` here?
Answer: Its Potency is “inactive”.

Question: With `COc1cccc(O)c1O` as the molecule, how does the Potency read?
Answer: The Potency was “inactive”.

Question: With `O=C(O)c1ccc(Cl)c(Cl)c1` as the molecule, how does the Potency read?
Answer: Its Potency is “inactive”.

Question: For `C/C=C/C=C/CCCCCCCO`, which Potency is on record?
Answer: Its Potency is “inactive”.

Question: Which Potency does the source give for `CSc1cnc(C)cn1` here?
Answer: The Potency was “inactive”.

Question: Which Potency does the source give for `CCCCCCCCCC(=O)OCC` here?
Answer: The Potency was “inactive”.

Question: With `CC(=O)[C@@]1(O)CC[C@H]2[C@@H]3C[C@H](C)C4=CC(=O)CC[C@]4(C)[C@H]3CC[C@@]21C` as the molecule, how does the Potency read?
Answer: Its Potency is “inactive”.

Question: With `CCOc1ccccc1O` as the molecule, how does the Potency read?
Answer: Its Potency is “inactive”.

Question: With `COc1ccc2c(c1OC)C(=O)O[C@@H]2[C@H]1c2c(cc3c(c2OC)OCO3)CCN1C` as the molecule, how does the Potency read?
Answer: Its Potency is “inactive”.

Question: For `CC(CCl)OC(C)CCl` (stereo not given), which Potency is on record?
Answer: The Potency was “inactive”.

Question: With `CCCC(C)C=O` (stereo not given) as the molecule, how does the Potency read?
Answer: Its Potency is “inactive”.

Question: With `Cc1cccc2sc(N)nc12` as the molecule, how does the Potency read?
Answer: The Potency was “inactive”.

Question: For `Nc1ccc(Cl)cc1[N+](=O)[O-]`, which Potency is on record?
Answer: The Potency was “inactive”.

Question: Which Potency does the source give for `O=C1C=CCCC1` here?
Answer: Its Potency is “inactive”.

Question: With `COc1ccc(-c2cc(=O)c3c(O)cc(O[C@@H]4O[C@H](CO[C@@H]5O[C@@H](C)[C@H](O)[C@@H](O)[C@H]5O)[C@@H](O)[C@H](O)[C@H]4O)cc3o2)cc1O` as the molecule, how does the Potency read?
Answer: The Potency was “inactive”.

Question: Which Potency does the source give for `COCC(=O)Nc1c(I)c(C(=O)NCC(O)CO)c(I)c(C(=O)N(C)CC(O)CO)c1I` (stereo not given) here?
Answer: Its Potency is “inactive”.

Question: For `CC(C)=CC(=O)C=C(C)C`, which Potency is on record?
Answer: The Potency was “inactive”.

Question: With `CC(C)(O)c1ccc(CNC(=O)c2cccnc2Oc2ccc(F)cc2)cc1` as the molecule, how does the Potency read?
Answer: Its Potency is “inactive”.

Question: Which activation does the source give for `C[C@@H]1CC[C@@]2(OC1)O[C@H]1C[C@H]3[C@@H]4CC[C@H]5C[C@@H](O)CC[C@]5(C)[C@H]4CC(=O)[C@]3(C)[C@H]1[C@@H]2C` here?
Answer: Its activation is 1.05% [at 5.99 µM] (inactive).

Question: With `CN(C)CCN1C(=O)c2ccccc2N(C)c2ccccc21` as the molecule, how does the Potency read?
Answer: Its Potency is “inactive”.

Question: With `CCN(CC)c1cccc(C)c1` as the molecule, how does the Potency read?
Answer: The Potency was “inactive”.

Question: Which Potency does the source give for `O=[N+]([O-])c1ccc2[nH]ncc2c1` here?
Answer: The Potency was “inactive”.

Question: With `CC(CC(=O)O)CC(C)(C)C` (stereo not given) as the molecule, how does the Potency read?
Answer: Its Potency is “inactive”.
